Assay outcomes deposited in PubChem BioAssay by several laboratories.
In the library only some 2.3% were active in any assay of this set; here they are far more common.
Jurkat NFkB inh: inhibitors of the PMA/ionomycin-induced NF-kB reporter in Jurkat cells. inhibition, % at 4 µM. PMA/ionomycin-induced NF-kB luciferase reporter, luminescence. 0.53% of 330,000 active. AID 435003; in the data active = inhibition above about 50%
aSyn UTR inh: 5' untranslated region of α-synuclein, MLPCN primary screen. alpha-synuclein 5'UTR reporter, inhibitor activity. inhibition, % (tested at 7.5 µM). 0.82% of 300,000 active. AID 1813; in the data active = inhibition above about 60%; inconclusive = no clear call, values can overlap the other calls;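 also: H4 neuroglioblastoma cells stably carrying SNCA 5'UTR luciferase fusion; 0% = DMSO wells and 100% = positive control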
Shn3 inh set2: Schnurri-3 reporter inhibition in Clone20 osteoblasts; Clone20 osteoblast Shn3 3'UTR firefly luciferase, 24 h; inhibition, % at 12.5 µM; 0.52% of 360,000 active;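 active = mean inhibition of at least 75% with every replicate also reaching 75%; inconclusive = mean inhibition at least 75% but some replicate below; inactive = mean inhibition below 75%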;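 also: 0% = median of neutral control wells and 100% = pilot-screen positive control compound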
Gli-Sufu antag: antagonists of Gli-Sufu signaling. inhibition, % at 5 µM. AID 588413. Sufu-KO-LIGHT fibroblasts, Gli luciferase reporter luminescence. 0.74% of 340,000 active;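 active = inhibition above about 55%, limit read from the data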;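 also: 0% = DMSO-treated cells and 100% = wells with medium but no cells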
TAG inh: triacylglycerol accumulation inhibition; H9c2 cells, Nile Red lipid (TAG) fluorescence; cells loaded with 200 µM oleic acid; inhibition, % at 12.5 µM; 0.66% of 230,000 active; AID 651582;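 active = pattern-corrected inhibition of lipid staining of at least 50% with the nuclear-stain viability signal not falling by more than 50%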;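 also: 0% = DMSO wells and 100% = triacsin C control wells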
697 NFkB inh: lowers PMA/ionomycin-induced NF-kB signal in 697 B cells; 697 B-cell NF-kB luciferase reporter, 16 h; 0.33% of 330,000 active; inhibition, % at 4 µM; in the data active = inhibition above about 35%
Jurkat NFkB conf: lowers PMA/ionomycin-induced NF-kB signal in Jurkat cells; shares compounds with Jurkat NFkB inh; Jurkat NF-kB luciferase, 16 h; inhibition, % at 4 µM; 27% of 2,700 active; AID 435020;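 active = inhibition reaching about 45% at 4 µM in either replicate, limit read from the data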;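 also: plate controls were PMA/ionomycin stimulated DMSO wells for no effect and unstimulated DMSO wells for full effect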
Starred values were filed as active, the others as inactive; u = inconclusive; x = no result shown.

SMILES	Jurkat NFkB inh	aSyn UTR inh	Shn3 inh set2	Gli-Sufu antag	TAG inh	697 NFkB inh	Jurkat NFkB conf
CCCCCN=C(N)N/N=C/c1c[nH]c2ccc(OC)cc12	100*	108*	67	31	124	-13	31
COc1ccc(Nc2nc(-c3sc(C)nc3C)cs2)cc1	51*	39	-36	28	x	-70	42
CCc1cccc(OCC(=O)Nc2ccc(C)c(S(=O)(=O)N3CCCCCC3)c2)c1	4	12	66	23	-74	-28	x
Cc1cc(C(C2C(=O)CC(C)(C)CC2=O)C2C(=O)CC(C)(C)CC2=O)cc(C)c1OC(F)F	7	2	-9	-5	x	0	x
Cc1c(C(=O)OC2CCCC2)[nH]c2c1C(=O)CC(c1ccco1)C2 (stereo not drawn)	67*	56	90*	46	43	-32	57*
COc1ccc(/C=N\NC(=O)c2cccc(F)c2)cc1COc1ccccc1	52*	88*	20	49	47	12	53*
COc1ccc(/C=C/C(=O)c2cc(F)ccc2OC(=O)c2ccccc2C)cc1OC	60*	82*	9	42	45	-98	9
C=C[C@]1(C)C=C2CC[C@H]3[C@@](C)(CCC[C@@]3(C)C(=O)O)[C@@H]2CC1	7	x	-49	-7	21	-1	x
O=C(Nc1ccc2oc(-c3ccncc3)nc2c1)c1ccc(F)cc1	7	10	13	4	-6	-4	x
COc1ccc(Nc2nc(NCCO)nc(N3CCCC3)n2)cc1	8	12	-5	3	5	18	x
CCOC(=O)c1sc(NNC(=O)c2ccc(C)cc2)nc1C	0	-24	-5	-10	13	-9	x
COc1cc(SC)ccc1C(=O)Nc1ccccn1	-166	-1	-57	-96	-3	-221	-96
Cc1cccc(Nc2nc(-c3ccccn3)cs2)n1	-185	-18	-2	-61	x	-169	-93
CC(C)CC(=O)NC1(C(F)(F)F)C(=O)Nc2c1c(=O)[nH]c(=O)n2Cc1ccco1 (stereo not drawn)	-10	0	-6	-1	10	-23	x
COc1cccc(/C=N/Nc2ncnc(Cl)c2N)c1O	56*	89*	72	79*	x	-85	13
CC(C)Cc1ccc(C(C)C(N)=NCCc2ccccc2)cc1 (stereo not drawn)	50*	-75	2	14	x	-25	1
CN(C)c1ccc(N/C=C/C(=O)c2ccccc2)cc1	-171	-65	13	-49	x	-100	-49
Cc1ccc(CNC(=O)CCCn2c(=O)c3ccccc3n(CC(=O)NCc3ccco3)c2=O)cc1	-11	-15	-9	3	x	13	x
Cc1c(CCC(=O)NCC(=O)NCC(=O)O)c(=O)oc2cc3oc4c(c3cc12)CCCC4	-14	-3	14	9	x	12	x
CC(C)CC[n+]1ccccc1/C=C/c1ccc(N(C)C)cc1	90*	79*	77	88*	x	29	49*
N=c1c2c(-c3ccccc3)c(-c3ccccc3)n(Cc3ccco3)c2ncn1CCO	33	-14	4	7	35	-24	x
O=C1C2C3C=CC(C3)C2C(=O)N1c1ccc(-c2nc3ccccc3o2)cc1 (stereo not drawn)	-172	-152	-14	24	7	-107	-55
O=C(c1cc(-c2ccncc2)nc2ccccc12)N1CCN(c2ccccn2)CC1	57*	-36	18	-8	x	-30	8
O=C(CNc1cccc2ccccc12)N/N=C/c1ccc[nH]1	59*	12	0	25	0	8	-3
CCCN1CCC(=NNc2ccc(S(=O)(=O)N(CC)CC)cc2[N+](=O)[O-])CC1	59*	79*	16	-5	46	-12	-7
SMILES	Jurkat NFkB inh	aSyn UTR inh	Shn3 inh set2	Gli-Sufu antag	TAG inh	697 NFkB inh	Jurkat NFkB conf
CC(=O)NCCC(=O)Nc1nc(-c2ccccc2Cl)cs1	-1	-7	-47	-17	-3	5	x
Cc1ccc(CNc2ccc3c(c2)ncn3C)cc1	-29	-170	-101	-66	x	-31	x
CN(C)CCCN(C(=O)c1ccc(S(=O)(=O)N2CCc3ccccc32)cc1)c1nc2ccc(Cl)cc2s1	-5	u	4	24	1	-2	x
Cc1ccc(-c2nc3cc(N)ccc3o2)cc1Br	-160	-54	-65	-86	x	-140	-88
O=C(N/N=C/c1ccccc1)c1ccc(CN2C(=O)c3cccc4cccc2c34)cc1	-4	9	16	2	x	-4	x
Cc1ccc(-n2c(SCC(=O)N3CCCc4ccccc43)nnc2-c2cccnc2)c(C)c1	7	-14	-4	1	x	4	x
O=C(Nc1nc2ccsc2c(=O)s1)c1ccc(Cl)cc1	-199	-39	-31	-63	7	-143	-108
Cc1ccc(C(=O)n2c3ccccc3c3ccccc32)cc1	54*	8	16	-10	22	-42	15
Cc1nnc(NC(=O)CSc2nnc(C)n2-c2ccc(F)cc2)s1	-11	-3	-9	1	6	-6	x
Cc1noc(C)c1C(=O)OCC(=O)NC(=O)NC12CC3CC(CC(C3)C1)C2	-12	-15	4	4	17	8	x
CCOc1ccc(OCCC(=O)OCC(=O)Nc2ccc3c(c2)OCO3)cc1	12	-24	-15	-9	3	24	x
Cc1nc2ccc3nc(NC(=O)c4ccc5c(c4)OCCO5)sc3c2s1	-22	-45	-12	-15	x	-11	x
Cc1cccc(C(=O)N[C@H](C(=O)Nc2nnc(C3CC3)s2)C(C)C)c1	7	-12	-5	-1	-5	-9	x
Cc1cc(N/C=C/C(=O)c2ccccc2)ccc1Br	-167	-78	-33	-88	-9	-248	-120
O=C(NNC(=S)NC1CCCCC1)c1sc2ccccc2c1Cl	12	-6	-11	-14	-9	3	x
CCCCc1ccc(NC(=O)c2cnccn2)cc1	-156	32	-10	-71	-2	-206	-105
C=CCc1cccc(/C=N/NC(=O)CNc2cccc3ccccc23)c1O	-2	-6	6	-3	x	7	x
C/C(CC(=O)Nc1ccccc1C(F)(F)F)=N\NC(=O)c1cnccn1	-2	-11	-9	-26	x	-3	x
O=C(Nc1ccc(-c2nc3ccccc3o2)cc1)C1CCCO1 (stereo not drawn)	-180	-23	-16	-77	x	-124	-103
COC(=O)Cn1ncc2c3ccccc3n(Cc3ccccc3)c2c1=O	10	5	-8	-1	19	-18	x
CC1=CC(=O)C(C(C)C)=C/C1=N/OS(=O)(=O)c1ccccc1	81*	-23	18	-6	98	-82	0
Brc1ccc(/C=N/n2cnnc2)s1	0	-12	-28	4	18	6	x
COc1ccc(C(=O)N/N=C(\C)c2ccccn2)cc1OC	96*	43	91*	95*	29	-50	16
Cc1ccc2nc(-c3ccc(NC(=O)C4CCCO4)cc3)[nH]c2c1 (stereo not drawn)	-177	36	20	-57	x	-147	-76
CCN(CC)c1c([N+](=O)[O-])c(=O)n(C)c2ccccc12	-5	-7	-8	-1	2	8	x
Cc1ccc(C(=O)CSc2nnc3ccccn23)c(C)c1	-158	-74	-25	-106	-6	-131	-83
